This is an account of results in PubChem BioAssay AID1347076 (National Center for Advancing Translational Sciences (NCATS), 2019).

The structures appear in SMILES notation. About 13,000 (3.2%) of roughly 400,000 compounds were called active. Inconclusive results (about 18%) are left out. The sample as a whole holds a higher share of actives than the screen did. A number with no mark means an inactive call. Calls follow the shape of the dose curve; as a rule, active = well fitted cell-killing curve with a large enough effect; inconclusive = small, poorly fitted or top-dose-only effect, or effect the other way; inactive = flat fitted curve, though single readings scatter.
% is scaled to controls: 0 for no effect and ±100 for the full control effect; potency is read from the fitted curve at half-maximal effect.

A short description of the experiment: qHTS assay for MDR1-selective chemotherapeutics: Primary screen using the drug-selected MDR subline cells KB-V1. Also: nearly all actives have a fitted effect of over 60% in size. As to conditions: KB-V1 MDR cells viability, CellTiter-Glo, 72 h; series mostly up to 46.1 µM; activity change, negative = cytotoxicity: at the top concentration. The text has this:
A prime difficulty in effectively treating cancer is the development of cellular resistance to multiple structurally unrelated anticancer drugs, a phenomenon known as multidrug resistance (MDR). […] Numerous strategies to overcome P-gp-mediated MDR have been explored, including the design of drugs that evade recognition and efflux, and development of inhibitors to block efflux and restore drug accumulation. […] An alternative approach is to exploit resistance by identifying drugs that target MDR cells over the non-resistant parental cells from which they were selected. […] The development of MDR1-selective agents represents a new strategy for resolving multidrug resistance, as it remains a long-standing clinical challenge for cancer chemotherapy.
Our goal is to identify compounds that selectively kill P-gp-expressing MDR cells. We will identify MDR1-selective compounds by comparing toxicity of compounds in the screening library against parental, drug-naive (KB-3-1) adenocarcinoma cells as well as their drug-selected MDR sub-line (KB-V1). The differential toxicity of compounds against these two cell lines will be used to identify MDR1-selective compounds, whose cytotoxicity is potentiated, rather than diminished, by P-gp expression. This assay will be utilized to conduct a quantitative high-throughput screen (qHTS) in collaboration with the NIH Chemical Genomics Center to identify selective agents, and probe hits arising from the screen will be validated using secondary assays and characterized through a well-established follow-up research program. This screen was run against the entire NCGC library collection of about 400,000 compounds.
NIH Molecular Libraries Probe Production Network [MLPCN]
NIH Chemical Genomics Center [NCGC]
PI: Michael Gottesman, National Cancer Institute, NIH
Briefly, 5 microL of media containing either KB-V1 cells (columns 1-2, 4-48) are dispensed into Greiner white, treated solid-bottom 1536-well assay plates (media-only control is added to column 3). Compounds are then transferred via Kalypsys pin tool equipped with 1536-pin array (10 nL slotted pins, V&P Scientific, San Diego, CA). Following addition of compound, the plates are incubated at 37 degrees C for 72 hours. CellTiter-Glo (2.5 µL/well) is then added, and the plates are read in a ViewLux reader (Perkin-Elmer, clear luminescence filter, 1 second exposure, 1x binning) following a 10 minute incubation. All cells are dispensed in DMEM phenol-red free media containing 10% FBS.
Library plates were screened starting from the lowest and proceeding to the highest concentration. Vehicle-only plates, with DMSO being pin-transferred to columns 5-48, will be inserted uniformly at the beginning and the end of each library in order to monitor and record any shifts in the background, which can be affected by reagent dispensers or loss in enzyme activity over time. Screening data will be corrected, normalized, and concentration-effect relationships will be derived by using publicly-available NCGC, NCATS curve fitting algorithms (http://ncgc.nih.gov/pub/openhts).
For orientation: Quantitative high-throughput screening tests each substance at several concentrations.
Take `CCNC(=O)CCc1nc(-c2ccc(C)cc2)no1`: the “activity change, negative = cytotoxicity” value was 16.3%.
On to `O=C(Nc1ccc(F)cc1)c1ccc(S(=O)(=O)NCc2cccnc2)cc1`, for which the “activity change, negative = cytotoxicity” value was 0%.
For `COc1ccc(CNC(=O)c2ccc(Br)s2)cc1OC`, the “activity change, negative = cytotoxicity” value was -18.8%.
As for `CSCCC(NC(=O)COc1ccccc1)C(=O)Nc1ccc(C)cc1` (stereo not given), the “activity change, negative = cytotoxicity” value was -12.8%.
Still for that read-out and setting: the result for `Cc1nnc(NC(=O)C(c2ccccc2)c2ccccc2)s1` reads -26.8%.
`COC(=O)C[C@@H]1C=C[C@@H](NC(=O)c2cccnc2)[C@@H](CO)O1`: the “activity change, negative = cytotoxicity” value is -2.5%.
As for `Cc1cc(OCC(=O)Nc2nccs2)c2c(C)c(C)c(=O)oc2c1`, the “activity change, negative = cytotoxicity” value is -5.19%.
Consider `COCCCn1c(=O)/c(=C/c2ccccc2OC(C)C)s/c1=C(\C#N)C(=O)Nc1ccc(C(=O)O)cc1`, for which the “activity change, negative = cytotoxicity” value is -5.04%.
For `CSc1ccc(S(=O)(=O)NC2CCCCC2)cc1`, the “activity change, negative = cytotoxicity” value is -15.7%.
With `CN(C)c1ccc(/C=C2\C=Cc3ccccc32)cc1Br`, the “activity change, negative = cytotoxicity” value is 0.234%.
Consider `CC1(Oc2cccc(F)c2)CCN(Cc2ccccc2OC(F)F)C1` (stereo not given), for which the “activity change, negative = cytotoxicity” value was 5.33%.
Still for that read-out and setting: under `CCc1nc2c(OCCOc3ccccc3)cccn2c1N(C=O)Cc1ccc(OC)cc1` stands -23%.
Consider `Cc1ccc2nc(CNC(=O)c3ccccc3)[nH]c2c1`, for which the “activity change, negative = cytotoxicity” value was 9.02%.
Still for that read-out and setting: under `CC(C)(C)C(=O)CSc1nc2ccccc2o1` stands -5.46%; under `Cc1cc([N+](=O)[O-])ccc1NC(=O)C1CCCO1` (stereo not given), -0.842%; under `CCOC(=O)[C@]12CCCC=C1N(CCC1=CCCCC1)C(=O)[C@H](CC(=O)N1CCOCC1)C2`, -33%.
As to `CC1(c2cccc(N)c2)OCCO1`, the “activity change, negative = cytotoxicity” value was 14.4%.
As to `CSCCC(NC(=O)c1ccccc1)C(=O)N1CCN(Cc2ccc(Cl)cc2)CC1` (stereo not given), the Potency was 18.4 µM (active).
Turning to `O=C(CCn1ccc2cc(S(=O)(=O)N3CCCC3)ccc21)NCc1cccc(Cl)c1`, the “activity change, negative = cytotoxicity” value was 0.918%.
As for `CC1(C)Cc2ccccc2-c2c[nH]c(=O)n21`, the “activity change, negative = cytotoxicity” value is -2.99%.
As to `NC(=O)c1c(NC(=O)CSc2nnc(-c3ccco3)n2N)sc2c1CCCC2`, the “activity change, negative = cytotoxicity” value is -7.89%.
`CCC(C(=O)OCC(=O)Nc1ccccc1-c1ccccc1)c1ccccc1` (stereo not given): the “activity change, negative = cytotoxicity” value was -12.5%.
As to `Cc1ccc(S(=O)(=O)NCCC(=O)NCc2ccc(Cl)cc2)cc1C`, the “activity change, negative = cytotoxicity” value was 9.48%.
In the case of `COc1ccc([C@H]2N[C@]3(CCCN(Cc4ccco4)C3=O)[C@H]3C(=O)N(C)C(=O)[C@@H]23)cc1`, the “activity change, negative = cytotoxicity” value is 0%.
Regarding `CCOc1ncccc1C(=O)Nc1ccc(S(=O)(=O)Nc2nc(C)cc(C)n2)cc1`, the Potency was 20.6 µM (active).
Regarding `COc1cc(C(=O)N2CCOC23CCN(Cc2ccccc2)CC3)cc(OC)c1OC`, the “activity change, negative = cytotoxicity” value was -15.3%.
In the case of `Cc1ccc2cccc([N+](=O)[O-])c2n1`, the “activity change, negative = cytotoxicity” value was 8.04%.
`O=C(CSc1ccc(-c2ccco2)nn1)Nc1cccc(F)c1`: the Potency is 10.3 µM (active).
As to `CCc1ccc(-c2cc(C(=O)NCc3ccco3)c3ccccc3n2)s1`, the “activity change, negative = cytotoxicity” value was 1.92%.
On the same count and under the same terms, the result for `OC[C@@H]1CN(Cc2ccc(Cl)cc2)C[C@H](n2cnc3c(NCc4ccncc4)ncnc32)O1` reads 7.29%; that for `C[C@@H]1CN([C@@H](C)CO)C(=O)CCCn2nncc2CO[C@H]1CN(C)C(=O)Nc1ccc(C(F)(F)F)cc1`, -3.62%.
`O=C(CCNS(=O)(=O)c1ccc(Br)cc1)NCC1CCCO1` (stereo not given): the “activity change, negative = cytotoxicity” value was -30.8%.
Regarding `OCCN1CCN(c2ncnc3c2ncn3[C@H]2CN(Cc3ccco3)C[C@@H](CO)O2)CC1`, the “activity change, negative = cytotoxicity” value was -0.202%.
Still for that read-out and setting: under `O=c1ccc(S(=O)(=O)N2CCCC2)cn1Cc1nc(-c2ccccc2)no1` stands -17.4%.
With `COCCn1c(SCC(=O)Nc2cc(OC)ccc2OC)nc2c(c1=O)SC(C)C2` (stereo not given), the “activity change, negative = cytotoxicity” value is -7.8%.
As to `CCCCCc1c(-c2cccc(Br)c2)ncn1CCc1ccccc1OC`, the Potency was 11.6 µM (active).
Consider `OC(CNCC1CCCO1)Cn1c2ccc(Br)cc2c2cc(Br)ccc21` (stereo not given), for which the Potency was 23.1 µM (active).
For `CC(C)NC(=O)C1(C)CCCCCN1C(=O)c1ccc(-c2ccccc2)cc1` (stereo not given), the “activity change, negative = cytotoxicity” value was -1.14%.
Same read-out and setting: the result for `COc1ccc(-c2[nH][nH]c(=O)c2NC(=O)c2ccc([N+](=O)[O-])cc2)cc1` reads 13.7%; that for `COc1ccc(-c2cc(NCc3ccc(F)cc3)n3cnnc3n2)cc1`, -27.6%; that for `CCOc1ccc(Br)cc1S(=O)(=O)Nc1cccc(S(=O)(=O)N(CC)CC)c1`, -5.63%.
With `O=C(Nc1ccccc1C(F)(F)F)c1nc(S(=O)(=O)Cc2ccccc2F)ncc1Cl`, the “activity change, negative = cytotoxicity” value was 10.7%.
Take `CCNC(=O)C1CCCN(C(=O)c2cc(F)ccc2C)CC1` (stereo not given): the “activity change, negative = cytotoxicity” value was -22.9%.
`Cc1nnc2n1N=C(c1ccccc1)CS2`: the “activity change, negative = cytotoxicity” value is 7.55%.
In the case of `Cc1ccc(F)cc1NC(=O)N1CCCN(c2ccc(C(F)(F)F)cn2)CC1`, the Potency was 20.6 µM (active).
Take `COc1ccccc1N1CCN(Cc2ccc(OC)c3ccccc23)CC1`: the Potency was 16.4 µM (active).
On to `COc1ccc(C(=O)NC2CC(C)(C)Cc3c2cnn3-c2ccccc2)c(OC)c1` (stereo not given), for which the “activity change, negative = cytotoxicity” value is -23.7%.
On to `Cc1cccc(C)c1NC(=O)CN1CCN(c2ccc(F)cc2)CC1`, for which the “activity change, negative = cytotoxicity” value was 0%.
The same measure, in the same setting: the result for `O=C(COC(=O)c1ccc(S(=O)(=O)N2CCCCCC2)cc1)Nc1ccccc1C(F)(F)F` reads 22.5%.
Consider `CCc1nnc(NC(=O)C2CC(=O)N(c3ccc4c(c3)OCCO4)C2)s1` (stereo not given), for which the “activity change, negative = cytotoxicity” value was 0%.
Same read-out and setting: the result for `COc1cccc(C(=O)NC2(C(F)(F)F)C(=O)Nc3c2c(=O)[nH]c(=O)n3-c2ccc(C)cc2)c1` (stereo not given) reads -11.3%.
With `COc1ccccc1Oc1ccc(S(=O)(=O)Nc2cccnc2)cc1`, the Potency was 2.59 µM (active).
`COC(=O)c1ccc2nc(-c3ccccc3)c(Cc3ccc(OC)cc3C)n2c1`: the Potency was 23.1 µM (active).
For `CCOc1ccccc1NC(=O)Cn1nnc(C(=O)NCc2cccs2)c1N`, the Potency was 0.58 µM (active).
Consider `CCOC(=O)C1CCN(Cc2ccc(-c3ccccc3)cc2)CC1`, for which the “activity change, negative = cytotoxicity” value is 5.14%.
As to `CCC(=O)Nc1ccc(C(=O)CSc2nnc(CNc3ccc(Cl)cc3)o2)cc1OC`, the Potency is 14.6 µM (active).
As for `COc1cc(C(=O)Nc2ccc(OCc3cc(=O)n4cc(C)sc4n3)cc2)cc(OC)c1OC`, the “activity change, negative = cytotoxicity” value was 28%.
With `COCCNc1ncnc2c1ncn2[C@H]1CN(Cc2ccc(OC)cc2)C[C@@H](CO)O1`, the “activity change, negative = cytotoxicity” value is 3.06%.
The same measure, in the same setting: under `Cc1cccc(-c2nc(SCC(=O)Nc3cc(C)on3)c3c(=O)n(C)c(=O)n(C)c3n2)c1` stands 8.61%; under `CC1CC(C)CN(c2oc(-c3ccc(OCc4ccc(Cl)cc4)cc3)nc2C#N)C1` (stereo not given), 0%.
Consider `COc1ccc(-c2ccc(Nc3ccc(S(=O)(=O)N4CCCC4)cc3)nn2)cc1OC`, for which the Potency was 13 µM (active).
Consider `CN(C)S(=O)(=O)c1ccc2oc(SCC(=O)Nc3ccccc3F)nc2c1`, for which the “activity change, negative = cytotoxicity” value is 2.48%.
With `CCCCOC(=O)/C(C#N)=C/c1ccc(-c2cccc(C(F)(F)F)c2)o1`, the “activity change, negative = cytotoxicity” value was 9.63%.
Regarding `Cc1[nH]c2c(C(=O)N3CCCC(CCC(=O)NCc4ccccc4F)C3)cccc2c1C` (stereo not given), the Potency was 16.4 µM (active).
As to `Cc1ccc(S(=O)(=O)/N=C(/Nc2ccccn2)c2ccc(Cl)cc2)cc1`, the “activity change, negative = cytotoxicity” value is -13.7%.
